PubChem BioAssay (Tox21)
Records with an inconclusive call do not appear. Calls of active or inactive are those of the source. Calls follow the shape of the dose curve; as a rule, active = well fitted curve in the direction sought with a large enough effect in the repeat runs; inconclusive = weak or mixed curves; inactive = no such curve, though single readings can be large; an effect the other way counts as inactive or inconclusive.

Tests used:
[1] = qHTS RealTime-Glo MT Cell Viability Assay in HEK293 cells - 16 hour (AID 1224872); also: nearly all actives have a fitted effect of over 50% in size; also: potency is read from the fitted curve at half-maximal effect; as to activity change, negative = cytotoxicity: top concentration of the series differs between compounds
Summary of the method: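 Tox21 10K qHTS, HEK293, 600 cells/well, RealTime-Glo reagent co-dispensed with cells; 5 h preincubation, compound by pintool, 37 C, luminescence at 0–40 h.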

[2] = qHTS RealTime-Glo MT Cell Viability Assay in HepG2 cells - 8 hour (AID 1224873); also: nearly all actives have a fitted effect of over 55% in size; also: potency is read from the fitted curve at half-maximal effect
Summary of the method: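 HepG2 cells (600/well) mixed with RealTime-Glo MT reagent, settled 5 h at 37 C/5% CO2 before compound addition. Nonlytic NanoLuc luminescence from viable-cell prosubstrate reduction read repeatedly during 40 h treatment at 37 C.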

[3] = qHTS RealTime-Glo MT Cell Viability Assay in HEK293 cells - 40 hour (AID 1224874); details: RealTime-Glo luminescence; max response: active compounds read low; also: nearly all actives have a fitted effect of over 50% in size; also: potency is read from the fitted curve at half-maximal effect
Summary of the method: (§1)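 qHTS format; HEK293 cells with NanoLuc/prosubstrate reagent, 37 C/5% CO2 for 5 h pre-dosing; compounds 23 nL in DMSO; luminescence at each time point reflects viable cells.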

[4] = A CellTox Green Cytotoxicity Assay to monitor cytotoxicity in HEK293 cells - 24 hour (AID 1224875); also: nearly all actives have a fitted effect of over 45% in size; also: potency is read from the fitted curve at half-maximal effect; as to activity change: series mostly up to about 77 µM
Summary of the method: (§2)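 Each value comes from one timepoint of a single continuous run in which HEK293 cells with CellTox Green were exposed to compound for up to 40 h at 37 C, dye fluorescence rising with cell death.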

[5] = A CellTox Green Cytotoxicity Assay to monitor cytotoxicity in HepG2 cells - 16 hour (AID 1224876); also: nearly all actives have a fitted effect of over 45% in size; also: potency is read from the fitted curve at half-maximal effect
Summary of the method: (§3)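 Continuous culture of HepG2 cells with a membrane-impermeant DNA dye; rising fluorescence marks dead cells. Compound exposure lasted up to 40 h at 37 C, with reads every 8 h from 0 h.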

[6] = qHTS RealTime-Glo MT Cell Viability Assay in HepG2 cells - 32 hour (AID 1224877); also: nearly all actives have a fitted effect of over 55% in size; also: potency is read from the fitted curve at half-maximal effect
Summary of the method: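 Cells + NanoLuc/prosubstrate dispensed (600 cells/well) → 5 h at 37 C/5% CO2 → compounds in DMSO transferred → 40 h incubation at 37 C, luminescence read at 0, 8, 16, 24, 32, 40 h.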

[7] = qHTS RealTime-Glo MT Cell Viability Assay in HEK293 cells - 0 hour (AID 1224880); also: top concentration of the series differs between compounds; nearly all actives have a fitted effect of over 45% in size
Summary of the method: as §1

[8] = A CellTox Green Cytotoxicity Assay to monitor cytotoxicity in HEK293 cells - 32 hour (AID 1224881); also: nearly all actives have a fitted effect of over 40% in size; also: potency is read from the fitted curve at half-maximal effect
Summary of the method: as §2

[9] = A CellTox Green Cytotoxicity Assay to monitor cytotoxicity in HepG2 cells - 24 hour (AID 1224878); also: nearly all actives have a fitted effect of over 45% in size; also: potency is read from the fitted curve at half-maximal effect
Summary of the method: as §3

[10] = A CellTox Green Cytotoxicity Assay to monitor cytotoxicity in HepG2 cells - 40 hour (AID 1224879); also: nearly all actives have a fitted effect of over 40% in size; also: potency is read from the fitted curve at half-maximal effect
Summary of the method: as §3
% is scaled to controls: 0 for no effect and ±100 for the full control effect.

O=C(O)CO
inactive: Potency [1] | Potency [2] | max response [3] 8.33% | Potency [4] | Potency [5] | Potency [6] | Potency [7] | Potency [8]

O=C1[C@@H]2[C@H]3CC[C@H](C3)[C@@H]2C(=O)N1CCCCN1CCN(c2ncccn2)CC1
inactive: Potency [1] | Potency [2] | max response [3] -0.051% | Potency [4] | Potency [6] | Potency [7] | Potency [8]

CCCCCc1ccco1
inactive: Potency [1] | Potency [2] | max response [3] 4.73% | Potency [4] | Potency [6] | Potency [9] | Potency [10] | Potency [7] | Potency [8]

O=C(O)c1cccc(C[C@@H]2COc3ccc(OCc4nc5cc(F)ccc5s4)cc3[C@@H]2O)c1
inactive: Potency [1] | Potency [2] | max response [3] 4.74% | Potency [4] | Potency [6] | Potency [9] | Potency [10]

CC1=C2[C@@H]([C@H](C)CC[C@H]2/C=C(\C)C(=O)O)[C@H](O)C1
inactive: Potency [1] | Potency [2] | max response [3] -2.63% | Potency [4] | Potency [6] | Potency [9] | Potency [10] | Potency [7] | Potency [8]

CC(C)(C(=O)c1cccnc1)c1cccnc1
inactive: Potency [1] | Potency [2] | max response [3] 6.53% | Potency [4] | Potency [6] | Potency [9] | Potency [10] | Potency [7]

Nc1c(Cl)cc(Cl)cc1[N+](=O)[O-]
inactive: Potency [1] | Potency [2] | max response [3] 7.12% | Potency [4] | Potency [6] | Potency [7]

CCN(CC)C(=O)/C(C#N)=C/c1cc(O)c(O)c([N+](=O)[O-])c1
inactive: Potency [1] | Potency [2] | max response [3] 29.1% | Potency [4] | Potency [6] | Potency [9] | Potency [10] | Potency [7] | Potency [8]

Cc1cccc2sc(N)nc12
inactive: Potency [1] | Potency [2] | max response [3] 25.1% | Potency [4] | Potency [6] | Potency [9] | Potency [10] | Potency [7] | Potency [8]

O[C@@H](CNC[C@H](O)[C@H]1CCc2cc(F)ccc2O1)[C@@H]1CCc2cc(F)ccc2O1
active: Potency [1] 19 µM | Potency [2] 21.3 µM | Potency [3] 19 µM | Potency [4] 26.8 µM | Potency [6] 15.1 µM | Potency [9] 10.7 µM | Potency [10] 10.7 µM | Potency [8] 26.8 µM

CCC(CO)(CO)[N+](=O)[O-]
inactive: Potency [1] | Potency [2] | max response [3] 1.66% | Potency [4] | Potency [6] | Potency [7] | Potency [8]

CN1CCCN(C(c2ccccc2)c2ccc(Cl)cc2)CC1 (stereo not drawn)
inactive: Potency [1] | Potency [2]
active: Potency [4] 23.9 µM | Potency [5] 23.9 µM | Potency [6] 23.9 µM | Potency [9] 23.9 µM | Potency [10] 21.3 µM | Potency [8] 26.8 µM

CC(C)N=C=NC(C)C
inactive: Potency [1] | Potency [2] | Potency [4] | Potency [5] | Potency [6] | Potency [9] | Potency [10] | Potency [8]

CNc1c2c(nn1C)CCCC2
inactive: Potency [1] | Potency [2] | Potency [4] | Potency [5] | Potency [6] | Potency [9] | Potency [10] | Potency [7] | Potency [8]

Cc1ccc(Nc2c(F)cccc2Cl)c(CC(=O)O)c1
inactive: Potency [1] | Potency [2] | Potency [4] | Potency [5] | Potency [6] | Potency [9] | Potency [10] | Potency [7] | Potency [8]

CCCCCCC(CO)CCCC (stereo not drawn)
inactive: Potency [1] | Potency [2] | Potency [4] | Potency [5] | Potency [6] | Potency [9] | Potency [10] | Potency [8]

CCCC(=O)OC(=O)CCC
inactive: Potency [1] | Potency [2] | Potency [4] | Potency [5] | Potency [6] | Potency [9] | Potency [10] | Potency [7] | Potency [8]

CCCCCCCC/C=C/C(=O)O
inactive: Potency [1] | Potency [2] | Potency [4] | Potency [5] | Potency [6] | Potency [9] | Potency [10] | Potency [8]

CC[C@H]1OC(=O)[C@H](C)[C@@H](O[C@H]2C[C@@](C)(OC)[C@@H](O)[C@H](C)O2)[C@H](C)[C@@H](O[C@@H]2O[C@H](C)C[C@H](N(C)C)[C@H]2O)[C@](C)(O)C[C@@H](C)CN(C)[C@H](C)[C@@H](O)[C@]1(C)O
inactive: Potency [1] | Potency [2] | Potency [4] | Potency [5] | Potency [6] | Potency [9] | Potency [10] | Potency [7] | Potency [8]

CC1=CC[C@@H]2C[C@H]1C2(C)C
inactive: activity change, negative = cytotoxicity [1] 8.54% [at 15.8 µM] | viability change, negative = cytotoxic [2] 0.867% [at 15.8 µM] | activity change [4] 2.23% [at 15.8 µM, active compounds read high] | cytotoxicity increase [5] -4.53% [at 15.8 µM] | activity change, negative = cytotoxic [6] 2.7% [at 15.8 µM] | cytotoxicity [9] -4.03% [at 15.8 µM] | cytotoxicity increase [10] -3.58% [at 15.8 µM] | activity change, negative = cytotoxicity [7] -16.1% [at 15.8 µM] | cytotoxicity increase [8] 1.12% [at 15.8 µM]

C[C@H](CS)C(=O)N1CCC[C@H]1C(=O)O
inactive: Potency [1] | Potency [2] | Potency [4] | Potency [5] | Potency [6] | Potency [9] | Potency [10] | Potency [7] | Potency [8]

O=C(/C=C/c1ccc([N+](=O)[O-])cc1)c1ccccc1
inactive: Potency [2] | Potency [7]
active: Potency [1] 24.6 µM | Potency [3] 24.6 µM | Potency [5] 21.9 µM | Potency [9] 21.9 µM | Potency [10] 21.9 µM | Potency [8] 17.4 µM

CC(=O)OCCC(C)CC(C)(C)C (stereo not drawn)
inactive: Potency [1] | Potency [2] | Potency [4] | Potency [5] | Potency [6] | Potency [9] | Potency [10] | Potency [7] | Potency [8]

O=c1[nH][nH]c(=O)c2cc([N+](=O)[O-])ccc12
inactive: Potency [1] | Potency [2] | Potency [4] | Potency [5] | Potency [6] | Potency [9] | Potency [10] | Potency [7]
